# Measured values reported in PubChem BioAssay.
# Experiment: hepatitis C replication reporter changes, two-sided – Huh7 cells, luciferase reporter, HCV replication inhibitor project, primary screen (AID 1109);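 further: huh7 hepatoma cells harbouring a luciferase neomycin HCV replicon reporter; luciferase luminescence as measure of HCV replicon replication; test concentration not given here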
# Details: Huh7 HCV replicon luciferase reporter, 48 h; higher = more signal
row,Compound,z-score
1,CCN(CC)c1ccc(N2CC=CC34O[C@@H]5C=CCOC(=O)[C@@H]5[C@H]3C(=O)N(CCO)[C@@H]4C2=O)cc1 (some centres undefined),0.466
2,CCOC(=O)C1=CC[C@@H](c2ccccc2)N(S(=O)(=O)C[Si](C)(C)C)[C@H]1c1ccccc1,-0.61
3,CN(C)CCCC[C@@H]1NC(=O)[C@@H]2C[C@H](C(=O)NCc3ccc(F)cc3)[C@H](c3ccc(O)cc3)N2C1=O,-0.0619
4,C=CCOC(=O)[C@H]1[C@@H]2C(=O)O[C@@H](c3ccccc3)[C@@H](c3ccccc3)N2[C@@H](c2ccc(OCCOC(=O)[C@@H]3C[C@@H]4C(=O)N[C@@H](CC(C)C)C(=O)N4[C@@H]3c3ccc(O)cc3)cc2)[C@]12C(=O)Nc1ccc(I)cc12,-1.16
5,COCCCNC(=O)[C@@H]1c2ccccc2C(=O)N(C2CCCCC2)[C@H]1c1ccc(CO)cc1,-1.27
6,CN(C)CCCC[C@@H]1NC(=O)[C@H]2C[C@@H](C(=O)NCc3ccc(F)cc3)[C@@H](c3ccc(O)cc3)N2C1=O,0.206
7,COc1ccc(C#Cc2ccc3c(c2)[C@]2(C(=O)N3)[C@H](C(=O)Nc3nc4ccccc4s3)[C@H]3C(=O)O[C@H](c4ccccc4)[C@H](c4ccccc4)N3[C@@H]2c2ccc(OCCO)cc2)cc1,-2.03
8,C=CCC(OC(C)=O)[C@@H]1[C@@H](N(Cc2ccc(-c3cccc(C(F)(F)F)c3)o2)C(=O)c2cccc3ccccc23)c2cc(OCCCO)ccc2N1C(=O)c1ccc2ccccc2n1 (some centres undefined),0.66
9,C[N+](C)(C)CCCC[C@@H]1NC(=O)[C@H]2C[C@@H](C(=O)NCCCCCNC(=O)CS)[C@@H](c3ccc(O)cc3)N2C1=O,0.215
